Screens deposited in PubChem BioAssay by several laboratories.
In the library only some 5.2% were active in any assay of this set; here they are far more common.
M18AAP inhibitor: blocks P. falciparum M18 aspartyl aminopeptidase; 290,000 compounds, 1.2% hits; inhibition, % at 7.35 µM; recombinant PfM18AAP, H-Glu-NHMec fluorogenic cleavage;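 active means inhibition above the campaign mean inhibition over all tested compounds plus 3 SD, cut at about 28% in these data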;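 further: 0% = plate median of test compound wells and 100% = 2 mM ZnCl2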
ALR inh: blocks human ALR sulfhydryl oxidase activity. P55789. purified ALR, DTT oxidation, H2O2 HRP-luminol luminescence. inhibition, % (no concentration beside the values). 290,000 compounds, 3.8% hits. AID 485317;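 active means mean replicate inhibition above about 79%, with every replicate also reaching it, limit read from the data; inconclusive means only one of the two criteria met; inactive means mean below limit and not every replicate reaching it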
Target sequence (P55789 whole entry, looked up): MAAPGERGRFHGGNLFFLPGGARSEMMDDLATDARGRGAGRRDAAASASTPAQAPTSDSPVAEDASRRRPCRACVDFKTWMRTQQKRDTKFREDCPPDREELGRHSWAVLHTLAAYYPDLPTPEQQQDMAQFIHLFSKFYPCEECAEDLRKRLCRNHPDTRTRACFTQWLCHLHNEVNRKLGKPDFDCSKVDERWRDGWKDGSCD
A3G deaminase: blocks human APOBEC3G single-stranded DNA deamination. recombinant A3G, ssDNA deamination FAM/TAMRA fluorescence. 330,000 compounds, 0.28% hits. Q9HC16. inhibition, % at 20 µM;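 active means inhibition of at least 40% at 20 µM, with no more than 30% in the related APOBEC3A deaminase screen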;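 further: plate controls were DMSO wells with A3G for no effect and wells lacking A3G enzyme for full effect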
A3A deaminase: inhibitors of human APOBEC3A DNA deaminase; P31941; inhibition, % at 20 µM; AID 493011; recombinant A3A, FAM/TAMRA ssDNA deamination fluorescence; 330,000 compounds, 0.41% hits;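 active means at least 40% inhibition at 20 µM here, with at most 30% in a related deaminase screen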;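 further: plate controls were A3A with DMSO for no effect and wells lacking A3A enzyme for full effect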
Target sequence (P31941 whole entry, looked up): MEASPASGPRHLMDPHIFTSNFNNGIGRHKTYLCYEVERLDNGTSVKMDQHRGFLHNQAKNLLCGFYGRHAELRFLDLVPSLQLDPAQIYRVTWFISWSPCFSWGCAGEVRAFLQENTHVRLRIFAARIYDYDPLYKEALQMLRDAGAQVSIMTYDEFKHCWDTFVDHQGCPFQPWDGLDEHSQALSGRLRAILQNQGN
CR mimetic SO: caloric restriction mimetics inhibiting age-related superoxide in yeast. AID 2690. superoxide response (% of plate mean), % at 10 µM. 330,000 compounds, 0.18% hits. S. cerevisiae aged cells, superoxide DHE fluorescence; stronger effect = lower value;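 active means superoxide response under a set limit, about three screen SD below normal, cut at about 65% in these data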;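 further: yeast aged for seven days with compound at 30 °C before DHE staining; 100% = average MFI of all compound-treated wells on the plate with controls excluded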
NRP1-CendR mod: NRP-1/CendR interaction modulation; O14786; FAM-RPARPAR peptide binding to NRP-1, fluorescence polarization; inhibition, % at 25 µM; 360,000 compounds, 0.85% hits;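 active means inhibition or corrected inhibition above about 18%, plus a signal ratio from 0.5 to 1.5, limit read from the data, passing the limit was not always enough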
* = called active by the depositor; ? = inconclusive; . = no result shown.

SMILES	M18AAP inhibitor	ALR inh	A3G deaminase	A3A deaminase	CR mimetic SO	NRP1-CendR mod
Cc1ccc(S(=O)(=O)Oc2ccc(C(c3c(C)[nH][nH]c3=O)c3c(C)[nH][nH]c3=O)cc2)cc1	5.2	14.3	-6.3	8.7	105.3	14.2
Cn1c(-c2sccc2OCc2ccc(Cl)cc2Cl)n[nH]c1=S	13.2	65.0	9.3	2.0	96.0	10.7
O=C(O)C1C(c2ccccc2)C(C(=O)N2CCOCC2)C1c1ccccc1 (stereo not drawn)	-2.0	-0.3	-4.6	-2.5	115.1	-7.2
O=C(Nc1ccc(Oc2ccc(S(=O)(=O)N3CCOCC3)cn2)cc1)c1ccco1	-0.3	-2.7	1.8	5.5	95.5	2.2
O=C(CSCc1ccc(C(=O)O)cc1)Nc1ccc2ccccc2c1	3.2	98.9*	-4.6	0.2	91.1	4.1
COc1ccc(-c2nc(CS(=O)CC(=O)NCCCN3CCCC(C)C3)c(C)o2)cc1OC (stereo not drawn)	-1.5	98.7*	-3.9	-2.6	76.2	-10.1
Cc1cc(Cl)ccc1OC(C)C(=O)NC(C)C1CCCO1 (stereo not drawn)	1.9	2.5	-7.2	-1.1	95.2	-4.2
COc1ccc(CNCCNC(=O)c2cccs2)cc1OC	2.2	-1.8	-5.1	0.1	86.4	2.2
CC(C)(C)OC(=O)N1CCN(C(=O)c2[nH]cnc2C(=O)NCc2ccccc2)CC1	.	1.9	-7.2	-1.4	106.3	33.4*
O=C1CC(c2ccccc2)CC(=O)C1CS(=O)(=O)c1ccccc1 (stereo not drawn)	2.0	19.2	-2.2	-0.9	105.5	7.4
Cc1cc(N2CCCC2)nc2ccc(NC(=S)NC(C)C)cc12	5.0	43.3	1.3	-0.5	117.6	3.6
CCN(CC)S(=O)(=O)c1ccc(NC(=O)COC(=O)c2c[nH]c(=O)[nH]c2=O)cc1	0.9	-5.4	-7.9	0.3	99.2	0.7
Cc1nc2cc3nc(C)sc3cc2s1	29.4*	-24.3	14.4	-0.4	111.6	-4.6
Cc1occc1C(=O)NCCCCc1ccccc1	4.3	98.0*	-2.8	1.9	99.3	-6.6
O=C(CCSc1ccccc1)NCCSCc1ccco1	0.6	.	-2.3	-0.9	95.9	4.9
O=C(Nc1ccc(O)cc1)/C(=C\c1ccncc1)NC(=O)c1ccccc1	0.8	99.5*	2.2	1.4	108.5	-5.3
COCc1cc(C)nc(N2CCN(c3ccccc3)CC2)c1C#N	2.5	94.7*	-8.1	-1.4	82.7	-15.0
CCOc1ccc(NC(=S)N/N=C(\C)Cc2ccc(OC)cc2)cc1	22.1	.	-9.2	-2.4	90.3	1.7
O=C(Nc1ccc2c(c1)OCCO2)C1CC(c2ccc(F)cc2)=NO1 (stereo not drawn)	3.9	-2.8	-5.3	-2.0	99.2	-6.9
COc1cccc(/C=N/c2oc(-c3ccccc3)cc2C#N)c1O	4.1	85.8*	1.4	1.3	97.0	0.0
Cc1ccsc1/C=N/NC(=O)C(=O)NCC(C)C	-5.6	1.6	7.3	4.3	107.1	32.1*
CC(C)(C)c1cc(=O)[nH]c(SCc2ccccc2Cl)n1	-10.0	-4.9	2.2	2.6	100.3	-4.0
Cc1sc(NC(=O)c2ccco2)c(C(=O)c2ccc(Cl)cc2)c1C	1.4	97.4*	-1.3	-1.8	99.2	-8.3
Cc1c(Cc2ccccc2)c(=O)oc2c(C)c(OC(C)C(=O)N[C@@H](Cc3ccccc3)C(=O)O)ccc12 (stereo partly drawn)	-1.1	97.4*	-8.3	0.4	108.4	-46.5
CC(C)NCc1c(O)c(Br)cc2oc3c(c12)CCCC3	14.1	.	.	.	.	-5.3
SMILES	M18AAP inhibitor	ALR inh	A3G deaminase	A3A deaminase	CR mimetic SO	NRP1-CendR mod
CCc1ccc(-c2nc(CN3CCC(C(=O)NCCN(CC)c4ccccc4)CC3)c(C)o2)cc1	1.7	98.6*	-6.6	-4.0	103.0	-7.2
COc1ccccc1N1CCN(/N=C(\C)c2ccc(O)cc2)CC1	4.2	98.9*	-4.6	-4.7	106.6	8.0
COc1cc(OC)cc(C(=O)NCCSc2c[nH]c3ccccc23)c1	7.4	90.9*	-6.2	1.1	103.0	-4.0
CC(=O)N=c1c(C#N)cc2c(=O)n3ccccc3nc2n1CCCOC(C)C	-9.5	.	-7.0	-5.7	112.6	-11.8
CCOc1ncccc1C(=O)N1CCN(S(=O)(=O)c2ccc3c(c2)OCCO3)CC1	.	-5.8	-5.6	6.4	84.1	8.0
Cc1ccc(NC(=O)CSCc2ccc(F)cc2)cc1	5.5	92.6*	14.0	-1.0	91.7	2.7
Nn1c(SCC(=O)Nc2ccc3c(c2)OCCO3)nncc1=O	5.0	89.5*	-7.4	-1.1	115.0	-5.4
COc1cc(CN(C)CC2CCCN(CCc3ccccc3F)C2)cc(Cl)c1OC (stereo not drawn)	0.3	4.9	-3.4	-5.3	106.6	4.2
CCCc1[nH]nc2c1C(c1ccc(O)c(OC)c1)C(C#N)=C(N)O2 (stereo not drawn)	2.5	99.0*	9.7	1.3	102.1	-2.8
Cc1cccc2cc(CN(CC3CCCO3)S(=O)(=O)c3ccccc3)c(=O)[nH]c12 (stereo not drawn)	0.4	-1.3	-1.6	-0.3	111.5	11.6
Cc1nn(CC(=O)N2CCN(c3ccccc3)CC2)c(=O)c2cccn12	-4.3	-15.7	-4.0	-4.8	94.9	3.9
CCN(CC)S(=O)(=O)c1ccc(N2CCCCC2)c(NC(=O)/C=C/c2ccc(OC)c(OC)c2)c1	-8.4	-7.8	0.1	2.3	107.2	-2.4
Cc1cc(C)c2c(CN(Cc3ccccc3)Cc3ccccc3)cc(=O)oc2c1	.	.	.	.	.	1.7
CC(C)c1c(O)nc(SCC(=O)N2CCOCC2)[nH]c1=O	7.3	95.7*	6.2	0.4	95.8	-3.2
CCc1cc(C(=O)c2ccc(OC)cc2)c(NC(=O)COCC(=O)O)s1	2.9	.	5.3	-5.0	108.9	-3.2
CCCCSCCCNC(=S)Nc1ccccc1C	2.7	77.2*	-13.1	0.5	87.3	-14.0
O=[N+]([O-])c1ccc(N/N=C/c2cccnc2)cc1	11.2	10.2	0.7	-4.9	91.8	-22.0
COc1cc(C2C(C#N)=C(N)Oc3c2oc(CO)cc3=O)ccc1OC(C)C (stereo not drawn)	13.7	84.9*	-4.8	1.7	113.0	1.2
Cc1ccc2nc(NCCO)nc(-c3ccccc3)c2c1	-3.6	98.1*	-4.9	-3.4	104.6	-5.4
CS(=O)(=O)N1CCN(c2ccccc2NC(=O)CSc2ccc(Cl)cc2)CC1	-7.6	-1.2	-5.4	-1.5	97.1	2.5
CCOC(=O)N1CCC(Nc2c(NCCCN(CC)c3cccc(C)c3)c(=O)c2=O)CC1	3.5	98.9*	-7.7	-2.4	94.1	-10.2
CCC1(c2ccccc2)NC(=S)N(c2ccc(C)cc2)N1 (stereo not drawn)	18.3	93.7*	3.3	-8.7	92.7	14.2
CC1CCCC(NC(=O)CCS(=O)(=O)c2ccc3c(c2)NC(=O)CS3)C1C (stereo not drawn)	4.7	-3.3	-6.3	-3.4	94.5	13.2
C[n+]1cccc2c(Br)ccc([O-])c21	3.7	53.5	29.9	15.2	95.4	25.8*
COc1ccc(NC2CCCN(C(=O)CCc3scnc3C)C2)cc1 (stereo not drawn)	-12.9	99.3*	-0.1	1.5	87.5	9.8
